# Compound activity: PubChem BioAssay, several laboratories
# This is a sample that favours compounds with a hit; in the whole collection about 21% have one here.
# MRP-1 activ = activates MRP-1; viability increase, % at 10 µM; 140,000 compounds, 0.61% hits; H69AR cells + doxorubicin, viability rescue, CellTiter-Glo;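 active means viability gain under doxorubicin at or above a set limit, the compound median plus 3 SD, cut at about 4.7% in these data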;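 further: MRP-1 overexpressing cells given doxorubicin 25 µM after compound pretreatment; 18-22 h compound pretreatment then 72 h with doxorubicin before readout; 0% = doxorubicin-only wells and 100% = vehicle-treated cells without doxorubicin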
# CYP2C9 inhib = inhibitors of human CYP2C9 | P11712 | CYP2C9 Supersomes, luciferin-H conversion, luminescence | inhibition, % at 5 µM | 96,000 compounds, 20% hits | AID 777;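 active means blocking of liver enzyme CYP2C9 beyond about 50% at 5 µM, limit read from the data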
# Target sequence (P11712 whole entry, looked up): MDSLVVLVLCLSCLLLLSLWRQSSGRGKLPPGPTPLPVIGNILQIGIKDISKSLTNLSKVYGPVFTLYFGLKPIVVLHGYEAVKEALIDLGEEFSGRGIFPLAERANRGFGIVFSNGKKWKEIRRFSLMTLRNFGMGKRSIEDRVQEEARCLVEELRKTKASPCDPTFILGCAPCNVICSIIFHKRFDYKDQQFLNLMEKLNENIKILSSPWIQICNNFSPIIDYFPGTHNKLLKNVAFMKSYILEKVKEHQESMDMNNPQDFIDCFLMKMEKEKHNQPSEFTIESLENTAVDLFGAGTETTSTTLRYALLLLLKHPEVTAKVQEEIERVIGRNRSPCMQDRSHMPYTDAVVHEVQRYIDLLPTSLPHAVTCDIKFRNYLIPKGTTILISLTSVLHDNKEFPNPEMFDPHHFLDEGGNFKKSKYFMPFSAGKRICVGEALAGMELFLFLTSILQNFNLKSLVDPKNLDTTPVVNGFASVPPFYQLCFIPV
# CYP2C19 activ = increases human CYP2C19 enzyme activity. P33261. recombinant CYP2C19, luciferin-H EGE luminescence; active compounds read high; 0 = fully inhibited enzyme, 1 = untreated enzyme. activation factor at 5 µM. 96,000 tested, under 10 active. AID 1025;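 active means activation factor of at least 2 at 5 µM in the primary screen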;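 further: 0 = wells with 2.5 mM tranylcypromine and 1 = vehicle-only wells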
# MRP reversal = MRP-mediated drug resistance reversal | differential viability (reversal), % at 10 µM | H69AR cells + 2 uM doxorubicin, CellTiter-Glo, 72 h | 85,000 compounds, 0.04% hits;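 active means viability drop by adding the cancer drug above about 55%, with treated viability meeting a 40% cutoff, limit read from the data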;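 further: viability without doxorubicin minus viability with 2 µM doxorubicin for each compound; larger differential means the compound sensitizes cells more to doxorubicin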
# CYP2C19 inh = inhibitors of human CYP2C19; inhibition, % at 5 µM; CYP2C19 Supersomes, luciferin-H EGE luminescence, 30 min; P33261; AID 778; 96,000 compounds, 21% hits;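 active means CYP2C19 inhibition above a set limit at 5 µM in the primary screen, cut at about 50% in these data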;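 further: plate controls were negative control wells for no effect and 2.5 mM tranylcypromine positive control for full effect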
# CYP2C9 act = activators of human CYP2C9 | P11712 | recombinant CYP2C9, luciferin-H conversion, luminescence; active compounds read high; factor 1 = untreated enzyme, 0 = blocked | activation factor at 5 µM | 96,000 compounds, 1.4% hits | AID 1024;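 active means activation factor of 2 or more for CYP2C9 at a 5 µM dose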;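 further: 0 = sulfaphenazole-blocked wells and 1 = vehicle-only wells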
# * = called active by the depositor; . = no result given.
SMILES,MRP-1 activ,CYP2C9 inhib,CYP2C19 activ,MRP reversal,CYP2C19 inh,CYP2C9 act
O=P1(NCc2ccco2)COc2ccccc2OC1,-1,-4,1,6,2,1
CC(O)CNc1ccc([N+](=O)[O-])c2cccnc12 (configuration not stated),-2,.,.,.,.,.
CCCCn1c(O)c(C(CC)=NCCc2ccccc2)c(=O)[nH]c1=O,0,78*,0.5,19,46,0.2
O=C(Cc1ccccc1)N1CCN(Cc2c[nH]c3ccccc23)CC1,-3,46,0.4,1,62*,0.5
CCCCn1c(O)c(C(C)=NCCN2CCOCC2)c(=O)[nH]c1=O,0,28,1.1,5,-11,0.7
COc1ccc(C2C(C#N)=C(N)Oc3c2c(=O)oc2ccccc32)cc1Cn1cc([N+](=O)[O-])cn1 (configuration not stated),-2,97*,0.7,.,33,0
O=C(Nc1ccc(C(F)(F)F)cc1)c1cccn(Cc2ccc3c(c2)OC(F)(F)O3)c1=O,-2,12,1.2,.,-18,0.9
CC1(C)CN2C(c3ccc(Cl)cc3)N2C1 (configuration not stated),-1,-13,1.1,-5,-8,1.1
O=c1[nH]c(=O)n(Cc2ccccc2)c(O)c1C=NCCCn1ccnc1,-1,64*,0.9,4,7,0.4
Cc1ccc(C(=O)n2cc(CCN3CCS(=O)(=O)CC3)c3ccccc32)cc1,-2,42,0.6,.,39,0.6
CCCCn1c(O)c(C(CC)=Nc2cccc(C(=O)O)c2)c(=O)[nH]c1=O,-2,-16,1.2,11,-16,1.2
Nc1ccccc1C(=O)OCCOc1ccccc1,1,74*,0.1,2,92*,0.3
Cc1ccccc1CCNCc1ccc(Br)cc1,-3,.,.,.,.,.
CCCCn1c(O)c(C(CC)=NCCN2CCOCC2)c(=O)[nH]c1=O,-1,64*,0.6,17,37,0.4
CCCCCCN=Cc1c(O)n(C)c(=O)n(C)c1=O,-1,-2,1,-13,2,1
CNC(=O)Oc1ccc2c(c1)C(=O)c1ccccc1CO2,-1,40,0.4,-7,61*,0.6
CCC(=NCc1ccco1)c1c(O)n(-c2ccccc2)c(=O)[nH]c1=O,-2,8,0.5,1,54*,0.9
Cc1ccc(OP(=O)(NCc2ccccc2)Oc2ccc(C)cc2)cc1,-5,.,.,.,.,.
Cc1cc(C)nc(/N=C(\N)c2c(O)[nH]c(=O)[nH]c2=O)n1,-3,1,1,.,3,1
CC12CN3CC(C)(CN(C1)P3(=O)Oc1ccccc1)C2=O (configuration not stated),0,-14,0.9,-7,13,1.1
CCCCn1c(O)c(C(CC)=NCc2ccc(F)cc2)c(=O)[nH]c1=O,-1,71*,0.6,8,41,0.3
CCCC(=O)c1c(O)[nH]c(=O)[nH]c1=O,-2,-5,1.2,-7,-16,1.1
CO[C@H]1[C@@H](OC)CC(OC2OC(CO)C(O)C(O)C2O)/C(=C\C#N)[C@@H]1O (some centres not stated),-1,.,.,.,.,.
CCN(CC)C(=O)c1ccc(NC(=O)Cn2nc(C)c3ccccc3c2=O)cc1,-1,19,0.3,.,66*,0.8
CN(C)C1(c2nnnn2CCOC(=O)Nc2ccc(Cl)cc2)CCCCC1,-1,87*,0,-18,100*,0.1
SMILES,MRP-1 activ,CYP2C9 inhib,CYP2C19 activ,MRP reversal,CYP2C19 inh,CYP2C9 act
CCc1ccc(CNCCc2ccc(F)cc2)cc1,-1,.,.,.,.,.
CC(C)Oc1ccc(Cc2c(O)[nH]c(=O)[nH]c2=O)cc1,-4,-6,1.1,-17,-9,1.1
COc1cc(OC)c(OC)cc1CNC(C)C(O)c1ccccc1 (configuration not stated),0,-16,0.3,-7,67*,1.2
CCOC(=O)c1c(C)n(Cc2ccco2)c2ccc(O)cc12,-1,28,0.4,-26,56*,0.7
COC(=O)CSC1=NP(=S)(SCC(=O)OC)N2CCCC2=C1C#N (configuration not stated),-2,33,0.5,-12,49,0.7
COc1ccc(CCNCc2ccncc2)cc1OC,1,52*,0.3,.,66*,0.5
O=C(Nc1cccc(C(F)(F)F)c1)c1cccn(Cc2ccc3c(c2)OC(F)(F)O3)c1=O,0,65*,0.8,.,20,0.4
